# Experimental data published in PubChem BioAssay AID1159580 (chemical genetic matrix, 2015).
# Screen size: about 5,500 compounds; about 2,000 (36%) were called active. Another 18% or so got no clear call; they are omitted. The list shows a part of the results. Unmarked numbers belong to inactive results. Rule as the data show it: active = normalized growth mostly below about 0.91 (no sharp cut-off); inconclusive = no clear call, values can overlap the other calls; inactive = mostly above about 0.92.
# Experiment: chemical genetic growth profiling, strain panel (AID 1159580);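 also: tested at 20 µM; growth read once vehicle control cultures reached saturation at 30 °C; 1 = growth at the plate median or of vehicle wells; lower values mean less growth of the strain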
# Details: S. cerevisiae deletion strains, growth OD
compound,measurement,setting,value
CCCCCCNC(=O)n1cc(F)c(=O)[nH]c1=O,normalized growth,"locus YAL021C, strain ccr4, hits give low values",0.934
same,normalized growth,"locus YAL026C, strain drs2, hits give low values",0.849 (active)
same,normalized growth,"locus YAL030W, strain snc1, hits give low values",0.96
same,normalized growth,"locus YBL061C, strain skt5, hits give low values",0.972
same,normalized growth,"locus YBR009C, strain hhf1, hits give low values",0.861 (active)
same,normalized growth,"locus YBR023C, strain chs3, hits give low values",0.937
same,normalized growth,"locus YBR171W, strain sec66, hits give low values",0.996
same,normalized growth,"locus YBR231C, strain swc5, hits give low values",0.988
same,normalized growth,"locus YBR279W, strain paf1, hits give low values",0.834 (active)
same,normalized growth,"locus YCL011C, strain gbp2, hits give low values",0.91
same,normalized growth,"locus YCL016C, strain dcc1, hits give low values",0.86 (active)
same,normalized growth,"locus YCL069W, strain vba3, hits give low values",0.842 (active)
same,normalized growth,"locus YCR088W, strain abp1, hits give low values",0.934
same,normalized growth,"locus YDL005C, strain med2, hits give low values",0.941
same,normalized growth,"locus YDL040C, strain nat1, hits give low values",0.991
same,normalized growth,"locus YDR001C, strain nth1, hits give low values",0.995
same,normalized growth,"locus YDR069C, strain doa4, hits give low values",0.803 (active)
same,normalized growth,"locus YDR137W, strain rgp1, hits give low values",0.553 (active)
same,normalized growth,"locus YDR159W, strain sac3, hits give low values",1.22 [resistant] (active)
same,normalized growth,"locus YDR195W, strain ref2",0.678 (active)
same,normalized growth,"locus YDR297W, strain sur2, hits give low values",0.978
same,normalized growth,"locus YDR334W, strain swr1, hits give low values",0.93
same,normalized growth,"locus YDR335W, strain msn5, hits give low values",0.782 (active)
same,normalized growth,"locus YDR392W, strain spt3, hits give low values",0.776
same,normalized growth,"locus YEL003W, strain gim4, hits give low values",0.895 (active)
same,normalized growth,"locus YEL037C, strain rad23, hits give low values",0.894 (active)
same,normalized growth,"locus YEL061C, strain CIN8 (second series), hits give low values",0.95
same,normalized growth,"locus YER015W, strain faa2, hits give low values",0.889 (active)
same,normalized growth,"locus YER016W, strain bim1, hits give low values",0.899 (active)
same,normalized growth,"locus YER111C, strain swi4, hits give low values",0.923
same,normalized growth,"locus YER155C, strain BEM2 (second series), hits give low values",0.767 (active)
same,normalized growth,"locus YFR010W, strain ubp6, hits give low values",0.757 (active)
same,normalized growth,"locus YGL167C, strain pmr1, hits give low values",0.918
same,normalized growth,"locus YGL173C, strain kem1, hits give low values",0.897 (active)
same,normalized growth,"locus YGL227W, strain vid30, hits give low values",0.99
same,normalized growth,"locus YGL240W, strain doc1, hits give low values",0.971
same,normalized growth,"locus YGL253W, strain hxk2, hits give low values",0.613 (active)
same,normalized growth,"locus YHR013C, strain ard1, hits give low values",0.933
same,normalized growth,"locus YHR027C, strain rpn1, hits give low values",0.911 (active)
same,normalized growth,"locus YHR030C, strain SLT2, hits give low values",0.532 (active)
same,normalized growth,"locus YHR079C, strain IRE1, hits give low values",0.45 (active)
same,normalized growth,"locus YHR142W, strain chs7, hits give low values",0.741 (active)
same,normalized growth,"locus YJL092W, strain hpr5, hits give low values",0.912 (active)
same,normalized growth,"locus YJL095W, strain BCK1 (second series), hits give low values",0.945
same,normalized growth,"locus YJL095W, strain BCK1, hits give low values",0.541 (active)
same,normalized growth,"locus YJL115W, strain asf1, hits give low values",0.941
same,normalized growth,"locus YJL129C, strain trk1, hits give low values",0.76 (active)
same,normalized growth,"locus YJL154C, strain vps35, hits give low values",0.943
same,normalized growth,"locus YJL164C, strain tpk1, hits give low values",0.865 (active)
same,normalized growth,"locus YJL166W, strain qcr8, hits give low values",0.902 (active)
same,normalized growth,"locus YJR066W, strain TOR1, hits give low values",0.407 (active)
same,normalized growth,"locus YKL160W, strain elf1, hits give low values",0.907
same,normalized growth,"locus YKR026C, strain gcn3, hits give low values",0.993
same,normalized growth,"locus YKR091W, strain srl3, hits give low values",0.975
same,normalized growth,"locus YLL001W, strain dnm1, hits give low values",0.773 (active)
same,normalized growth,"locus YLL026W, hits give low values",0.974
same,normalized growth,"locus YLL041C, strain sdh2, hits give low values",0.979
same,normalized growth,"locus YLR027C, strain aat2, hits give low values",0.956
same,normalized growth,"locus YLR113W, strain HOG1, hits give low values",0.607 (active)
same,normalized growth,"locus YLR221C, strain rsa3, hits give low values",0.697 (active)
same,normalized growth,"locus YLR258W, strain gsy2, hits give low values",0.884 (active)
same,normalized growth,"locus YLR262C, strain YPT6 (second series), hits give low values",0.528 (active)
same,normalized growth,"locus YLR320W, strain mms22, hits give low values",0.733 (active)
same,normalized growth,"locus YLR342W, strain FKS1, hits give low values",0.938
same,normalized growth,"locus YLR357W, strain rsc2, hits give low values",0.803 (active)
same,normalized growth,"locus YLR370C, strain arc18, hits give low values",0.923
same,normalized growth,"locus YLR384C, strain iki3, hits give low values",0.963
same,normalized growth,"locus YML120C, strain ndi1, hits give low values",0.92
same,normalized growth,"locus YMR058W, strain fet3, hits give low values",0.926
same,normalized growth,"locus YMR125W, strain sto1, hits give low values",0.958
same,normalized growth,"locus YMR129W, hits give low values",0.987
same,normalized growth,"locus YMR205C, strain PFK2, hits give low values",0.898
same,normalized growth,"locus YMR231W, strain pep5, hits give low values",0.942
same,normalized growth,"locus YNL071W, strain lat1, hits give low values",0.891 (active)
same,normalized growth,"locus YNL183C, strain NPR1, hits give low values",0.48 (active)
same,normalized growth,"locus YNL209W, strain ssb2, hits give low values",0.959
same,normalized growth,"locus YNL248C, strain rpa49, hits give low values",0.589 (active)
same,normalized growth,"locus YNL322C, strain KRE1 (second series), hits give low values",0.936
same,normalized growth,"locus YNR049C, strain mso1, hits give low values",0.931
same,normalized growth,"locus YOR001W, strain rrp6, hits give low values",0.257 (active)
same,normalized growth,"locus YOR070C, strain gyp1, hits give low values",0.958
same,normalized growth,"locus YOR080W, strain dia2, hits give low values",0.968
same,normalized growth,"locus YOR083W, strain WHI5, hits give low values",0.84 (active)
same,normalized growth,"locus YOR106W, strain vam3, hits give low values",0.668 (active)
same,normalized growth,"locus YOR231W, strain MKK1, hits give low values",0.41 (active)
same,normalized growth,"locus YOR265W, strain rbl2, hits give low values",0.968
same,normalized growth,"locus YOR270C, strain vph1, hits give low values",0.518 (active)
same,normalized growth,"locus YOR290C, strain snf2, hits give low values",0.723 (active)
same,normalized growth,"locus YPL051W, strain arl3, hits give low values",0.843 (active)
same,normalized growth,"locus YPL078C, strain atp4, hits give low values",0.77 (active)
same,normalized growth,"locus YPL106C, strain sse1, hits give low values",0.722 (active)
same,normalized growth,"locus YPL240C, strain hsp82, hits give low values",0.978
same,normalized growth,"locus YPL256C, strain CLN2, hits give low values",0.564 (active)
